The text below walks through data of PubChem BioAssay (Tox21).

Structures are written as SMILES. Results filed as inconclusive are left out. Activity calls are given as the source filed them. Calls follow the shape of the dose curve; as a rule, active = well fitted cell-killing curve with a large enough effect in the repeat runs; inconclusive = weak or mixed curves, or effect the other way; inactive = no such curve, though single readings can be large or run the other way.
% is scaled to controls: 0 for no effect and ±100 for the full control effect; potency is read from the fitted curve at half-maximal effect.

The test can be described thus: qHTS assay to identify small molecule antagonists of the retinoid-related orphan receptor gamma (ROR-gamma) signaling pathway - cell viability counter screen (AID 1159520). Also: nearly all actives have a fitted effect of over 50% in size. The note with it: Tet-on RORgamma CHO cells viability, ATP luminescence, 16 h; series mostly up to 92.4 µM; activity, negative = cytotoxicity: at the top concentration. An excerpt: U.S. Tox21 Program National Center for Advancing Translational Sciences [NCATS] NIH Chemical Genomics Center [NCGC] U.S. Environmental Protection Agency [EPA] National Institutes of Environmental Health Sciences [NIEHS] National Toxicology Program [NTP] U.S. Food and Drug Administration [FDA] Tox21 Assay Overview: Nuclear steroid hormone receptors are involved in many biological processes including inflammatory responses, cell proliferation, and apoptosis. Environmental factors or compounds disrupting these nuclear receptor pathways and gene expression may promote susceptibility to immunotoxicants and autoimmune diseases. One important group of these expression factors are the retinoid-related orphan receptors. To assess compounds that may interfere with the retinoid-related orphan receptor gamma (ROR-gamma) transcription factor, a cell-based luciferase assay was used. The CHO cell-based assay utilizes a TET-inducible ROR expression factor and ROR response element-LUC reporter gene. Reporter gene activity was induced using Doxycycline Hyclate and measured after 16 hr incubation. Tet-on ROR gamma CHO cells were used to screen against the Tox21 10K compound library for cytotoxicity by measuring the viability of the cells based on the quantitation of the ATP.
Tox21 Assay Protocol Summary: Tet-on ROR gamma CHO cells were dispensed at 1,000 cells in 4 uL of culture medium per well into white wall/solid bottom 1536-well plates using a Multidrop Combi (Thermo Scientific, Waltham, MA) dispenser. Following incubation at 37 C and 5% CO2 for 4 hr, 23 nL of compounds dissolved in DMSO, positive controls or DMSO only were transferred by a Pintool station (Kalypsys, San Diego, CA) and after 2 hr incubation at 37 C, one ul of 1 uM (final concentration) of Doxycycline Hyclate was added to all the wells by using a Flying Reagent Dispenser (FRD) (Aurora Discovery, San Diego, CA). After 16 hr incubation at 37 C and 5% CO2, 5 uL of CellTiter-Glo reagent (Promega Corporation, Madison, WI) was added to each assay plate using FRD. After 30 min incubation at room temperature, luminescence was quantified on a ViewLux plate reader (Perkin Elmer, Waltham, MA).
A general note: In qHTS, concentration-response curves come from the screen itself.
Take `CNCCCCOc1ccccc1Cc1ccccc1`: the “activity, negative = cytotoxicity” value is -4.9% [at 42.5 µM] (inactive). With `C=CCOc1ccccc1OCC(O)CNC(C)C` (stereo not given), the “activity, negative = cytotoxicity” value is 3.46% [at 42.5 µM] (inactive). The same measure, in the same setting: in the case of `Cc1[nH]c(C)c(Cl)c(=O)c1Cl` it was 3.57% [at 19 µM] (inactive); in that of `CCN(CC)CCNC(=O)c1cc(Br)c(N)cc1OC`, -2.87% [at 42.5 µM] (inactive); in that of `CCCCc1ncc(/C=C(\Cc2cccs2)C(=O)O)n1Cc1ccc(C(=O)O)cc1`, 6.69% [at 42.5 µM] (inactive). Regarding `Cc1ncc(CO)c(C=O)c1O`, the “activity, negative = cytotoxicity” value was 2.68% [at 42.5 µM] (inactive). On the same count and under the same terms, the result for `CCCCCCCCCCO[C@@H]1O[C@H](CO)[C@@H](O)[C@H](O)[C@H]1O` reads -7.98% (inactive). Turning to `O=C(CS)Nc1ccccc1`, the “activity, negative = cytotoxicity” value was -3.55% [at 42.5 µM] (inactive). Still for that read-out and setting: the result for `CN1C[C@H]2c3ccccc3Oc3ccc(Cl)cc3[C@@H]2C1` reads -11.2% [at 42.5 µM] (inactive); that for `O=C1c2ccccc2S(=O)(=O)N1CCCCN1CCN(c2ncccn2)CC1`, -0.645% [at 42.5 µM] (inactive); that for `CN(C)c1ccc(C(c2ccccc2)c2ccc(N(C)C)cc2)cc1`, -14.3% (inactive).

Take `CCCCCCCCCc1ccc(OCCOCCO)cc1`: the “activity, negative = cytotoxicity” value was -19.5% [at 42.5 µM] (inactive).

As for `Cn1c(=O)cc(Oc2ccc(F)cc2F)c2cnc(NCC(C)(C)O)nc21`, the “activity, negative = cytotoxicity” value is -8.2% (inactive). In the case of `CCCCNc1ccc(C(=O)OCCOCCOCCOCCOCCOCCOCCOCCOCCOC)cc1`, the “activity, negative = cytotoxicity” value was -2.74% [at 42.5 µM] (inactive). The same measure, in the same setting: in the case of `COc1cc(Cl)ccc1Oc1ccc(Cl)cc1Cl` it was -11.2% (inactive). As to `Cc1ccccc1S(=O)(=O)O`, the “activity, negative = cytotoxicity” value is 3.35% (inactive). Same read-out and setting: in the case of `CCCCCCCCO[C@@H]1O[C@H](CO)[C@@H](O)[C@H](O)[C@H]1O` it was -0.67% (inactive); in that of `CCO[Si](CCCCl)(OCC)OCC`, -11.9% (inactive); in that of `NS(=O)(=O)c1ccc(N2CCCCS2(=O)=O)cc1`, 3.32% [at 42.5 µM] (inactive).

For the compound `C[N+]1(C)CCC(OC(=O)C(O)(c2ccccc2)C2CCCC2)C1` (stereo not given), the “activity, negative = cytotoxicity” value was 0.807% [at 42.5 µM] (inactive). For the compound `CC(CSC(=O)c1ccccc1)C(=O)N1C[C@@H](Sc2ccccc2)C[C@H]1C(=O)O` (stereo not given in full), the activity, negative = cytotoxicity was 3.47% [at 19 µM] (inactive). With `CNC(=O)CN(CCN(CCN(CC(=O)[O-])CC(=O)NC)CC(=O)[O-])CC(=O)[O-].O.[Gd+3]`, the “activity, negative = cytotoxicity” value was 1.24% [at 42.5 µM] (inactive). Take `CCCn1cnc2c1c(=O)n(CCCCC(C)=O)c(=O)n2C`: the “activity, negative = cytotoxicity” value is 0.956% [at 42.5 µM] (inactive).

In the case of `CC(CC=O)c1ccccc1` (stereo not given), the “activity, negative = cytotoxicity” value is 8.59% (inactive). Same read-out and setting: the result for `CCC(C)O` (stereo not given) reads 3.57% (inactive); that for `COc1cccc(N(C)C(=S)Oc2ccc3c(c2)CCCC3)n1`, -6.44% [at 42.5 µM] (inactive); that for `O=C(O)c1ccccc1Cl`, 13.8% (inactive). Turning to `O=C(Cl)c1cc(C(=O)Cl)cc(C(=O)Cl)c1`, the Potency was 61.1 µM (active). In the case of `OC[C@H]1O[C@@H](OCCc2ccc(O)cc2)[C@H](O)[C@@H](O)[C@@H]1O`, the “activity, negative = cytotoxicity” value was 0.831% [at 42.5 µM] (inactive). On the same count and under the same terms, the result for `CCCCC(=O)OCC(=O)[C@H]1[C@H](C)C[C@H]2[C@@H]3C[C@H](F)C4=CC(=O)C=C[C@]4(C)[C@@]3(F)[C@@H](O)C[C@@]21C` reads 4.93% [at 42.5 µM] (inactive); that for `CC/C=C\CCOC(=O)CC`, -2% (inactive). Turning to `CN1CCC(=C2c3ccccc3Sc3ccccc32)CC1`, the “activity, negative = cytotoxicity” value was -9.18% [at 42.5 µM] (inactive). In the case of `C#Cc1cccc(Nc2ncnc3cc(OCCOC)c(OCCOC)cc23)c1`, the “activity, negative = cytotoxicity” value was -6.89% [at 42.5 µM] (inactive). On the same count and under the same terms, the result for `CCCCC1=NC2(CCCC2)C(=O)N1Cc1ccc(-c2ccccc2-c2nn[nH]n2)cc1` reads 2.27% [at 42.5 µM] (inactive); that for `CC1CCC(=O)C1=O` (stereo not given), 12.8% (inactive).

For `CCCCc1nc2cccnc2n1Cc1ccc(-c2ccccc2-c2nnn[nH]2)cc1`, the “activity, negative = cytotoxicity” value is 1.06% (inactive). Same read-out and setting: the result for `COc1cc2nc(Cl)nc(N)c2cc1OC` reads 0.358% [at 42.5 µM] (inactive). On to `Brc1c2ccccc2c(Br)c2ccccc12`, for which the activity, negative = cytotoxicity was 12% [at 8.39 µM] (inactive). Consider `COC(C)(C)CCO`, for which the “activity, negative = cytotoxicity” value is 7.07% (inactive). Consider `CCCCCCCC/C=C\CCCCCCCC(=O)OCC`, for which the “activity, negative = cytotoxicity” value was 6.48% (inactive).
